Results filed as inconclusive are left out. The source made the active and inactive calls. Unless noted, calls follow the shape of the dose curve; as a rule, active = well fitted curve in the direction sought with a large enough effect in the repeat runs; inconclusive = weak or mixed curves; inactive = no such curve, though single readings can be large; an effect the other way counts as inactive or inconclusive.
Assays:
[1] = A CellTox Green Cytotoxicity Assay to monitor cytotoxicity in HepG2 cells - 8 hour (AID 1224890); also: nearly all actives have a fitted effect of over 45% in size; also: potency is read from the fitted curve at half-maximal effect
Summary of the method: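 Real-time, homogeneous cytotoxicity readout: dead-cell DNA staining by CellTox Green in HepG2 monolayers, fluorescence measured at timed intervals up to 40 h of continuous compound exposure.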

[2] = qHTS assay to identify small molecule antagonists of the estrogen receptor alpha (ER-alpha) signaling pathway using the BG1 cell line in the presence of 0.1 nM 17-beta-estradiol - cell viability counter screen (AID 1259241); also: nearly all actives have a fitted effect of over 40% in size
Summary of the method: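 VM7Luc4E2 cells (endogenous ER-alpha, 4×ERE-luciferase), hormone-starved 5 days in charcoal-stripped FBS, were treated with compounds plus 0.1 nM 17beta-estradiol for 22 hr at 37C; viability read in same wells as CellTiter-Fluor live-cell protease fluorescence.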

[3] = qHTS assay to identify small molecule antagonists of the androgen receptor (AR) signaling pathway using the MDA cell line in the presence of 0.5 nM R1881 - cell viability counter screen (AID 1259242); also: nearly all actives have a fitted effect of over 45% in size
Summary of the method: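 Cytotoxicity toward MDA-kb2 cells is measured by CellTiter-Fluor live-cell protease fluorescence after 16 hr compound exposure at 37C in the presence of 0.5 nM R1881 stimulator.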

[4] = qHTS assay to identify small molecule HDAC inhibitors (AID 1259364); also: nearly all actives have a fitted effect of over 45% in size; also: potency is read from the fitted curve at half-maximal effect
Summary of the method: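 Homogeneous cell-based luminescent assay of endogenous class I/II HDAC activity; HCT-116 cells, 2 h compound exposure, 30 min HDAC-Glo development at RT.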

[5] = qHTS assay to identify small molecule HDAC inhibitors - cell viability counter screen (AID 1259365); also: series mostly up to about 92 µM; nearly all actives have a fitted effect of over 50% in size
Summary of the method: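 Wild-type HCT-116 cells were seeded at 1,500 per well, incubated overnight at 37 C, then exposed to compounds in DMSO for 2hr. Viability was read by CellTiter-Glo luminescence after 30min at room temperature.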

[6] = qHTS assay to identify small molecule agonists of the sonic hedgehog signaling (Shh) pathway - cell viability counter screen (AID 1259366); also: nearly all actives have a fitted effect of over 50% in size; also: potency is read from the fitted curve at half-maximal effect
Summary of the method: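 NIH/3T3-derived 3T3 Gli1-Luc cells (stable Gli1-responsive firefly luciferase reporter) were seeded, rested 4 hr at 37 C/5% CO2, then exposed to compounds in DMSO for 24 hr; viability was read by CellTiter-Fluor fluorescence in the same wells.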

[7] = qHTS assay to identify small molecule antagonists of the sonic hedgehog signaling (Shh) pathway - cell viability counter screen (AID 1259367); also: nearly all actives have a fitted effect of over 55% in size; also: potency is read from the fitted curve at half-maximal effect
Summary of the method: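 After a 4 hr settling period, 3T3 Gli1-Luc cells were treated with DMSO-dissolved chemicals and conditioned medium, kept 24 hr at 37C in 5% CO2, and assayed for viability by CellTiter-Fluor fluorescence following 1 hr reagent incubation.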

[8] = qHTS assay to identify small molecule agonists of the sonic hedgehog signaling (Shh) pathway (AID 1259368; calls by dose curve; also: series mostly up to about 92 µM; nearly all actives have a fitted effect of over 15% in size)
Summary of the method: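 Steps: seed 3T3 Gli1-Luc cells, incubate 4 hr at 37 C, pin-transfer compounds in DMSO alongside a positive control, incubate 24 hr, add luciferase detection reagent, wait 30 min at room temperature, read luminescence.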

[9] = target: Estrogen receptor beta (Homo sapiens) (UniProt Q92731); assay: qHTS assay to identify small molecule agonists of the estrogen receptor beta (ER-beta) signaling pathway (AID 1259377; active = well fitted activation curve with a large enough effect in the signal ratio in the repeat runs, not every such curve was filed as active; the % refers to the signal ratio)
Summary of the method: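 ER-beta-UAS-bla HEK293T (GripTite) cells carrying a UAS-driven beta-lactamase reporter, in medium with 2% charcoal-stripped FBS, were exposed to compounds for 16 hr at 37C; LiveBLAzer B/G FRET substrate was then added and fluorescence read after 2 hours at room temperature.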

[10] = qHTS assay to identify small molecule agonists of the androgen receptor (AR) signaling pathway in the presence of an antagonist - cell viability counter screen (AID 1259379);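 also: MDA-kb2 human breast cancer cells carrying an MMTV luciferase reporter; series mostly up to about 92 µM; nearly all actives have a fitted effect of over 25% in size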
Summary of the method: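 Fluorescence from CellTiter-Fluor, added after 15 hr and read 1 hr later, gave cell viability. Cells were MDA-kb2 exposed to compounds (15 concentrations) in the presence of 3.0uM nilutamide at 37C, 0% CO2.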

[11] = qHTS assay to identify small molecule agonists of the estrogen receptor beta (ER-beta) signaling pathway - cell viability counter screen (AID 1259380); also: nearly all actives have a fitted effect of over 30% in size; also: potency is read from the fitted curve at half-maximal effect
Summary of the method: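 Same-well viability counter screen. Cells: ER-beta-UAS-bla HEK293T, plated 6 hr before compound, in 2% charcoal-stripped FBS. Compound exposure 16 hr, 37C; viability by CellTiter-Glo luminescence after 30 min at room temperature.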

[12] = qHTS assay to identify small molecule agonists or antagonists of the thyroid stimulating hormone receptor (TSHR) signaling pathway - wild type cell line counter screen (AID 1259384; calls by dose curve)
Summary of the method: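 Wild-type HEK293 cells were plated 18 h at 37 C/5% CO2, pin-dosed with compound plus Ro20-1724 medium, held 30 min at room temperature, then given cAMP-d2 and anti-cAMP-cryptate; fluorescence was read after 1 h. Fifteen concentrations, triplicate.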

[13] = qHTS assay to identify small molecule antagonists of the estrogen receptor beta (ER-beta) signaling pathway - cell viability counter screen (AID 1259382); also: series mostly up to about 92 µM; nearly all actives have a fitted effect of over 55% in size
Summary of the method: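 Following a 6 hr plating period, HEK293T cells carrying a UAS-driven beta-lactamase reporter under ER-beta control received compounds and 1nM E2 (final). After 16 hr at 37C and 2 hr substrate loading, CellTiter-Glo luminescence indicated viability.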

[14] = target: Androgen receptor (Homo sapiens) (UniProt P10275); assay: qHTS assay to identify small molecule antagonists of the androgen receptor (AR) signaling pathway using the MDA cell line in the presence of 0.5 nM R1881 (AID 1259243); also: nearly all actives have a fitted effect of over 50% in size; also: potency is read from the fitted curve at half-maximal effect
Summary of the method: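 Steps: seed MDA-kb2 cells, incubate 5 hr at 37C; pin-transfer compounds in DMSO; add R1881 to 0.5 nM final; incubate 16 hr; add ONE-Glo, wait 30 min at room temperature; read luminescence.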

[15] = target: Estrogen receptor (Homo sapiens) (UniProt P03372); assay: qHTS assay to identify small molecule antagonists of the estrogen receptor alpha (ER-alpha) signaling pathway using the BG1 cell line in the presence of 0.1 nM 17-beta-estradiol (AID 1259244); also: nearly all actives have a fitted effect of over 50% in size
Summary of the method: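 After 5 days in hormone-depleted medium (charcoal-stripped serum, no phenol red), VM7Luc4E2 cells were seeded, incubated 24 h, then co-treated with compound and 0.1 nM (final) estradiol for 22 h before luminescence detection.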

[16] = qHTS assay to identify small molecule phospholipidosis (PLD) inducers (AID 1259344; active = well fitted curve in the direction sought with a large enough effect; an effect the other way counts as inactive or inconclusive)
Summary of the method: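 HepG2 cells grown on collagen I take up LipidTOX Red while exposed to compound for 24 h; after fixation they are imaged at 20x and pit metrics are extracted.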

[17] = qHTS assay to identify small molecule antagonists of the sonic hedgehog signaling (Shh) pathway (AID 1259369; calls by dose curve; also: nearly all actives have a fitted effect of over 45% in size; also: potency is read from the fitted curve at half-maximal effect)
Summary of the method: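 Inhibition of Shh signalling is measured as reduced Gli1-response-element firefly luciferase output in an NIH/3T3-derived stable reporter clone stimulated with conditioned medium for 24hr.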

[18] = target: Androgen receptor (Homo sapiens) (UniProt P10275); assay: qHTS assay to identify small molecule agonists of the androgen receptor (AR) signaling pathway in the presence of an antagonist (AID 1259381; calls by dose curve; also: nearly all actives have a fitted effect of over 15% in size)
Summary of the method: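 Cells are MDA-kb2 (human breast carcinoma, MMTV-luc, AR/GR responsive). Nilutamide is present at 3.0uM final throughout; compounds are added at 15 concentrations and incubated 16hr at 37C before ONE-Glo luminescence detection.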

[19] = target: Estrogen receptor (Homo sapiens) (UniProt P03372); assay: qHTS assay to identify small molecule agonists of the estrogen receptor alpha (ER-alpha) signaling pathway in the presence of an antagonist (AID 1259383; calls by dose curve; also: top concentration of the series differs between compounds; nearly all actives have a fitted effect of over 15% in size)
Summary of the method: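 Cells are hormone-deprived for 5 days (charcoal-stripped FBS, no phenol red), plated for 24hr, spiked with 10.0nM ICI-182,780, then dosed at 15 concentrations. After 22hr at 37C, ONE-Glo luminescence reports ERE-luciferase activity.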

[20] = target: Estrogen receptor beta (Homo sapiens) (UniProt Q92731); assay: qHTS assay to identify small molecule antagonists of the estrogen receptor beta (ER-beta) signaling pathway (AID 1259378; active = well fitted inhibition curve with a large enough effect in the signal ratio in the repeat runs, not every such curve was filed as active; the % refers to the signal ratio)
Summary of the method: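 ER-beta-UAS-bla HEK293T (GripTite) cells in 2% charcoal-stripped FBS medium were preincubated 6 hr at 37C, dosed with compound, then stimulated with 1 nM E2 (final) for 16 hr; beta-lactamase reporter read by B/G FRET fluorescence after 2 hr substrate loading.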

Measured: Potency

Sequence of Estrogen receptor beta (Homo sapiens) (Q92731 whole entry, looked up): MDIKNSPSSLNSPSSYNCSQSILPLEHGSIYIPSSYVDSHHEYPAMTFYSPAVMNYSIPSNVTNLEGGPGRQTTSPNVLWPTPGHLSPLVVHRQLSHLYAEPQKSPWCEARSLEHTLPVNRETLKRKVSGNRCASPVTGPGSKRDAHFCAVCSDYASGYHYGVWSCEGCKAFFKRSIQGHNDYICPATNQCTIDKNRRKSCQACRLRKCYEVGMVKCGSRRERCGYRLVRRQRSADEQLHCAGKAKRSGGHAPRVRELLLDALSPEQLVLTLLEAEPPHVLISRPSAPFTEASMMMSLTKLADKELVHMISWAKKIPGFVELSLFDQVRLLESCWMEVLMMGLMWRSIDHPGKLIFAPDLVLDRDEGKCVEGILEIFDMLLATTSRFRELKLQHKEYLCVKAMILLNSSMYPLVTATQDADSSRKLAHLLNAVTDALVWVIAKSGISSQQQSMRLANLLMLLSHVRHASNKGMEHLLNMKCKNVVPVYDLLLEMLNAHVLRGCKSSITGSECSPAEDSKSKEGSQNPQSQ
Sequence of Androgen receptor (Homo sapiens) (P10275 whole entry, looked up): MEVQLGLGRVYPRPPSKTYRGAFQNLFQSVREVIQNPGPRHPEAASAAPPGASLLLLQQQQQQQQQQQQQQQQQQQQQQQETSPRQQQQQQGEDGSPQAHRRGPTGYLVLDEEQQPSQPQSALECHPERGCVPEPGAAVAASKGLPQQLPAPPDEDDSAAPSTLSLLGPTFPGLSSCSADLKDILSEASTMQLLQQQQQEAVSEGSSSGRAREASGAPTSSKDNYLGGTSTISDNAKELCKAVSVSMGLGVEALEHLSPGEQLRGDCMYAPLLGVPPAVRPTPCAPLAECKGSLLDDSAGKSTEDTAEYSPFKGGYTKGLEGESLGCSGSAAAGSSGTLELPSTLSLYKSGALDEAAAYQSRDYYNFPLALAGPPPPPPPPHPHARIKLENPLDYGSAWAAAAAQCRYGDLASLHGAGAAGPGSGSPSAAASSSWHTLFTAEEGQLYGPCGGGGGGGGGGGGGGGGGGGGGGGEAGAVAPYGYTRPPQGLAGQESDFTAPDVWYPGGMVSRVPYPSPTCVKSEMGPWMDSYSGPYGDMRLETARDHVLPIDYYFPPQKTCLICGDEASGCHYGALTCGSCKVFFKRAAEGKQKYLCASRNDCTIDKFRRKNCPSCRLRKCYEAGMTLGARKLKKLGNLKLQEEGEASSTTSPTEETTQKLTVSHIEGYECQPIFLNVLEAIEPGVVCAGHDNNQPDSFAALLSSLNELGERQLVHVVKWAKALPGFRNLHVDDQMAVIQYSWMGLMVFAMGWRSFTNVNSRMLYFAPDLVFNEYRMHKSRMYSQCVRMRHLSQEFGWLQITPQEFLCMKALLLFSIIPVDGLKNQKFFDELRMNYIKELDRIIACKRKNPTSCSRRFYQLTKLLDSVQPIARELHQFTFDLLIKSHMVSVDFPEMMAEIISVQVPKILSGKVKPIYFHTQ
Sequence of Estrogen receptor (Homo sapiens) (P03372 whole entry, looked up): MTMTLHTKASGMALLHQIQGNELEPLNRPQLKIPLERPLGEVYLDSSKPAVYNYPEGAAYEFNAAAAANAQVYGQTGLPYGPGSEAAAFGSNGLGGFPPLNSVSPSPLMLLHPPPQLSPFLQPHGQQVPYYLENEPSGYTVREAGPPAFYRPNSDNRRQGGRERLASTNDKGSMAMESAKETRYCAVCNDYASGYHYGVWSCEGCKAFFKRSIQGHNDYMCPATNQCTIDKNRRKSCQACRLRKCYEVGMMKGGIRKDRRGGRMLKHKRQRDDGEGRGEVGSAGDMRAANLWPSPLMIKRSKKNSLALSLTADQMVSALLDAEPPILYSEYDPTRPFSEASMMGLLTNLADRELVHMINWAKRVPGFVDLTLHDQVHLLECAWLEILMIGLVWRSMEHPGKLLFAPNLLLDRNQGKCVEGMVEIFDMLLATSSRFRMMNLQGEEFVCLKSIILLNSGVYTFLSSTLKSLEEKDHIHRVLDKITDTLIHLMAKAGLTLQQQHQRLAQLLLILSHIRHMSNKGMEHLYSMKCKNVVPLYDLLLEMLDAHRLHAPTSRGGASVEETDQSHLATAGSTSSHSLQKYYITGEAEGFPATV

CCCCCCCCc1ccc(S(=O)(=O)O)cc1
active: [11] 19.2 µM
inactive: [1] | [2] | [3] | [4] | [5] | [6] | [7] | [8] | [9] | [10] | [12]

CCCCOc1cc(C(=O)NCCN(CC)CC)c2ccccc2n1
inactive: [1] | [2] | [3] | [4] | [5] | [7] | [8] | [9] | [13] | [12]

CCCCCOc1ccc(C2SC(=O)NC2=O)cc1OCC (stereo not drawn)
active: [11] 29.8 µM
inactive: [2] | [3] | [14] | [15] | [16] | [4] | [5] | [6] | [7] | [8] | [17] | [9] | [10] | [18] | [19] | [12]

Cc1ccccc1C(=O)Nc1ccc(C(=O)N2CCCC(O)c3cc(Cl)ccc32)c(C)c1 (stereo not drawn)
active: [11] 23.7 µM
inactive: [1] | [2] | [3] | [4] | [5] | [8] | [17] | [10] | [13]

COC(=O)N[C@H](C(=O)N[C@@H](Cc1ccccc1)[C@@H](O)CN(Cc1ccc(-c2ccccn2)cc1)NC(=O)[C@@H](NC(=O)OC)C(C)(C)C)C(C)(C)C
inactive: [2] | [3] | [4] | [5] | [8] | [9] | [20] | [10] | [13] | [19] | [12]

CC[C@H]1CC[C@H](NCc2cc3c(cc2OC)[C@H]2C[C@H]2C(=O)N3C)[C@H](c2ccccc2)N1
active: [17] 4.33 µM
inactive: [1] | [3] | [4] | [5] | [8] | [9] | [20] | [13] | [19] | [12]

CCCCCCCCCC#N
active: [7] 60.8 µM | [17] 24.2 µM
inactive: [1] | [2] | [3] | [4] | [5] | [8] | [9] | [10] | [11] | [13] | [19] | [12]

O=C1CCC(C2CCCCC2)CC1
active: [1] 27.5 µM
inactive: [2] | [3] | [4] | [6] | [7] | [8] | [17] | [9] | [20] | [10] | [11] | [13] | [12]

Cc1c(N)cccc1N
inactive: [1] | [2] | [3] | [4] | [6] | [7] | [8] | [17] | [9] | [20] | [10] | [11] | [13] | [12]

COc1cc2c(cc1N)oc1ccccc12
active: [7] 62.4 µM | [17] 27.9 µM
inactive: [1] | [2] | [3] | [5] | [8] | [9] | [20] | [10] | [11] | [13]

Cc1onc(-c2ccccc2)c1C(=O)Cl
inactive: [2] | [3] | [4] | [5] | [7] | [17] | [9] | [20] | [10] | [11] | [13] | [12]

Nc1ccc2ccccc2c1S(=O)(=O)O
inactive: [1] | [2] | [3] | [4] | [5] | [17] | [10] | [11] | [13] | [12]

CCOC(=O)CS
inactive: [1] | [2] | [3] | [5] | [6] | [8] | [9] | [10] | [12]
active: [4] 25 µM | [17] 19.9 µM | [11] 70.5 µM

CCOC(=O)COc1ccc2c(c1)CC(NCC(O)c1cccc(Cl)c1)CC2 (stereo not drawn)
active: [1] 44 µM | [6] 21.9 µM | [7] 27.5 µM | [17] 27.5 µM
inactive: [3] | [4] | [5] | [8] | [13] | [19] | [12]

OCCN1CCN(CCO)CC1
inactive: [1] | [2] | [3] | [4] | [6] | [7] | [8] | [17] | [20] | [10] | [11] | [13] | [12]

CC1(C)C(=O)N(Cl)C(=O)N1Br
inactive: [1] | [2] | [3] | [4] | [6] | [7] | [8] | [17] | [10] | [11] | [13]

CCc1cc2cc(OC)c(OC)cc2c(Cc2ccccc2)n1
inactive: [2] | [3] | [4] | [5] | [6] | [7] | [8] | [9] | [10] | [11] | [18] | [13] | [19] | [12]
active: [14] 4.22 µM

FC(F)(F)C(Cl)(Cl)Cl
inactive: [1] | [2] | [3] | [4] | [6] | [7] | [8] | [17] | [9] | [20] | [10] | [11] | [13] | [19] | [12]

CCCCCCCCCCCCCCCCOP(=O)([O-])OCC[N+](C)(C)C
inactive: [2] | [3] | [16] | [4] | [5] | [6] | [7] | [8] | [17] | [9] | [20] | [10] | [13] | [12]
